Anthrax LF prot – blocks Bacillus anthracis lethal factor protease | P15917 | multiplex microsphere protease cleavage assay, LF | inhibition, % at 10 µM | hit rate 0.12% among 360,000
BoNT F protease – BoNT F light chain protease inhibition; AID 588497; Multiplex microsphere protease cleavage assay, flow cytometry; hit rate 0.22% among 360,000; inhibition, % at 10 µM; in the data active means inhibition above about 35%, passing the limit was not always enough; inconclusive means no clear call, values can overlap the other calls
DUSP3 inh – blocks human VHR1 dual specificity phosphatase; recombinant VHR phosphatase, pNPP absorbance; inhibition, % at 13.3 µM; hit rate 0.52% among 290,000; in the data active means inhibition above about 50%
Target sequence (P51452 whole entry, looked up): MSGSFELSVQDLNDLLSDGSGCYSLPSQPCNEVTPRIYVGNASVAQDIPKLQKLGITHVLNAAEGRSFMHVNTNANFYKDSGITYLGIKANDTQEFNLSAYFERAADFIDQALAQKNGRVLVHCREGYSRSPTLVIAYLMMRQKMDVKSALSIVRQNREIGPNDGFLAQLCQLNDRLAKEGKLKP
Autofluor counter – compound fluorescence in toxin protease inhibitor counterscreen; AID 624483; fluorescence intensity (concentration not given with the values); hit rate 3.1% among 360,000; compound autofluorescence counterscreen, microsphere flow cytometry; active compounds read high; in the data active means fluorescence intensity above about 16000; inconclusive means no clear call, values can overlap the other calls
BoNT-A LC inh2 – BoNT A light chain protease inhibition; AID 588499; hit rate 0.17% among 360,000; inhibition, % at 10 µM; multiplex microsphere protease substrate cleavage, flow cytometry
MazF activator – activators of E. coli MazEF toxin-antitoxin RNase. FAM/BHQ RNA-DNA oligo cleavage fluorescence, 5 h. P0AE70. hit rate 0.32% among 350,000. activation, % at 20 µM; in the data active means activation above about 50%
Target sequence (P0AE70 whole entry, looked up): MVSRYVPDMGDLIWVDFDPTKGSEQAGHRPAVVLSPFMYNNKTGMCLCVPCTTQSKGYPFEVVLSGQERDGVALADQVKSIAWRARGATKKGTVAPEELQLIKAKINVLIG
Hits are given with their value; n = inactive; u = inconclusive; x = no result shown; + = active, no number. Only some compounds are listed: those with a hit (about 4% of all), similar ones and a draw of the others. Unless noted, no stated cut-off is given here; in the data, active means inhibition above about 30%; inconclusive means no clear call, values can overlap the other calls; inactive means below that.

SMILES	Anthrax LF prot	BoNT F protease	DUSP3 inh	Autofluor counter	BoNT-A LC inh2	MazF activator
CC(=NCc1ccc(F)cc1)c1c(O)n(C)c(=O)n(C)c1=O	n	n	n	19909	u	n
CCSc1ccccc1C(=O)N1CCCC1	n	n	n	23440	n	n
CC[C@H](C)NC(=O)CCCCCn1c(=S)[nH]c2c([nH]c3ccc(OC)cc32)c1=O	n	n	n	n	n	n
CCOC(=O)CC(NC(=O)C(CC)c1ccccc1)c1ccccc1Cl (stereo not drawn)	n	n	n	n	n	n
NC(=O)COC(=O)CCCc1c[nH]c2ccccc12	n	n	n	n	n	n
CC(=O)Nc1ccc(NC(=O)C(F)(F)F)cc1	n	n	n	22771	u	n
O=C(NC1CCCCC1)c1ccc(S(=O)(=O)N2CCCC2)cc1	n	n	n	16946	u	n
COC(=O)C1=C(C)NC(=O)CC1c1cccc(OC)c1OC (stereo not drawn)	n	n	n	n	n	n
O=C(CCCc1c[nH]c2ccccc12)NCC1COc2ccccc2O1 (stereo not drawn)	n	n	52	n	n	n
CC1(C)Cc2nc3nc(SCC(=O)NCc4ccccc4)n(-c4ccccc4)c(=O)c3cc2CO1	x	x	n	x	x	x
COCCNc1cc(C)nc2c3c(C)cc(C)nc3nn12	n	n	n	23058	n	n
Cc1ccc(-c2nnc3c4ccccc4c(C)nn23)cc1S(=O)(=O)N1CCN(C)CC1	n	n	x	20956	u	n
Cc1nn(CC(=O)Nc2ccc(C(=O)N(C)C)cc2)c(=O)c2ccccc12	n	n	n	19106	n	n
CCOc1cc(C(c2c(C)[nH][nH]c2=O)c2c(C)[nH][nH]c2=O)ccc1OS(=O)(=O)c1ccccc1	n	n	n	20887	n	n
CCN(CC)C(=O)c1ccc(Nc2nnc(C)c3ccccc23)cc1	n	n	n	24503	n	n
Cc1ccc(C2NC(=O)Cc3ccccc32)cc1 (stereo not drawn)	n	n	n	n	n	247.2
CC(=O)Nc1ccc(OCC(O)CNC2CCCC2)cc1 (stereo not drawn)	n	n	n	23804	u	n
O=C(CCCCn1c(=O)[nH]c2ccsc2c1=O)NCc1ccc2c(c1)OCO2	n	n	n	n	n	n
O=[N+]([O-])c1cccc(/C=C/c2nc(C=Nc3ccc4ccccc4c3)c(O)o2)c1	n	n	n	17170	n	n
O=C(O)c1ccccc1-c1ccccc1C(=O)NCCCO	n	n	n	20852	u	n
Cc1cc(C)nc(SC(C)C(=O)Nc2ccc(S(N)(=O)=O)cc2)n1 (stereo not drawn)	n	n	n	21604	u	n
COc1cccc(OC)c1OCCCCn1cnc2ccccc2c1=O	n	n	n	n	n	n
COC(=O)c1ccccc1NC(=S)NC(=O)COc1ccc(C(C)C)cc1	n	n	n	n	n	n
CC12CCC(C(=O)NC(c3ccccc3)c3ccccc3)(OC1=O)C2(C)C (stereo not drawn)	n	n	n	22368	n	n
Cn1c2ccccc2c2ncn(CCN3CCOCC3)c(=O)c21	n	n	n	n	n	n
SMILES	Anthrax LF prot	BoNT F protease	DUSP3 inh	Autofluor counter	BoNT-A LC inh2	MazF activator
COc1ccccc1NC1=NCC(=O)N1Cc1ccccc1	n	n	n	n	n	n
CN(Cc1ccco1)C(=O)CSc1nc(C2CC2)n(-c2ccccc2)n1	n	n	x	n	n	n
CCNc1nc(NCC)nc(OCCNS(=O)(=O)c2cc(C)ccc2C)n1	n	n	n	21064	u	n
COc1ccc(-n2c(Cn3c(=O)sc4ccccc43)nnc2SCC(=O)N2CCCC2)cc1	n	n	50	n	n	n
Cn1c(SCC(=O)Nc2ccccc2-c2ccccc2)nnc1-c1ccco1	n	n	n	16441	n	n
O=C(CCCn1c(=O)c2sccc2n(CC(=O)NCc2ccco2)c1=O)NCc1ccco1	n	n	n	20462	u	n
O=[N+]([O-])c1cccc(COc2cccc(CO)c2)c1	n	n	x	n	n	n
CCOc1ccc(N2C(=O)/C(=C\c3cccs3)C(=O)NC2=S)cc1	x	x	n	x	x	n
COc1cc(CNc2ccc(CNc3ncn[nH]3)cc2)ccc1OCC(=O)NC(C)(C)C	n	n	n	n	n	n
Cc1cc(C(=O)Nc2c(F)cc(F)cc2Br)c(C)o1	n	n	n	17675	n	n
COc1ccc(C(=O)N/C(=C\c2cn(S(=O)(=O)N(C)C)c3ccccc23)C(=O)N2CCN(C)CC2)cc1OC	n	n	x	n	n	n
COC(=O)C1C(=O)OC(C)(C)C1C(C)C(=O)c1ccc(C)cc1C (stereo not drawn)	n	n	n	n	n	n
N#C/C(C(=O)N1CCOCC1)=C1\Nc2ccccc2S1	n	n	n	20837	n	n
COc1ccccc1NC(=O)N(CCN(C)C)Cc1cc2cc(C)ccc2[nH]c1=O	n	n	51.6	n	n	n
N#C/C(=C/c1cn(-c2ccccc2)nc1-c1cccc(S(=O)(=O)N2CCCC2)c1)C(=O)NCc1ccco1	n	n	n	n	n	n
CC(C)Oc1cccc(NC(=O)c2cccn(Cc3ccc4c(c3)OC(F)(F)O4)c2=O)c1	n	n	n	n	n	n
CN(C)CCNC(=O)c1ccccc1	n	n	n	20030	n	n
CCOc1ccc(C(=S)N2CCCC2)cc1OC	n	n	n	n	n	n
COC(=O)c1cccc(NC(=O)c2nn(C(C)C)c(=O)c3ccccc23)c1	n	n	n	17352	u	n
CCOC(=O)C1=C(C)OC(N)=C(C(=O)OCC)[C@@]12C(=O)N(CC(N)=O)c1ccccc12	n	n	n	n	n	n
CCCCSc1nc2sc3c(c2c(=O)n1-c1ccccc1)CCN(C)C3	n	n	n	n	52	n
O=C(NC1(C(F)(F)F)NC(=O)N(Cc2cccnc2)C1=O)c1ccccc1 (stereo not drawn)	n	n	n	20881	n	n
O=C(NCCN1CCCCC1)Nc1ccc(F)cc1	n	n	n	n	n	n
O=C(Nc1cccc2ncccc12)C12CC3CC(CC(C3)C1)C2	n	n	n	n	n	n
O=C(c1ccccc1)c1c[nH]c(C(=O)C(Cl)(Cl)Cl)c1	n	n	n	n	n	n
SMILES	Anthrax LF prot	BoNT F protease	DUSP3 inh	Autofluor counter	BoNT-A LC inh2	MazF activator
Cc1cccc(CN2CCN(c3ccccn3)CC2)c1	n	n	x	23318	u	n
Cc1c(NC(=O)COc2ccc3ccccc3c2)c(=O)n(-c2ccccc2)n1C	x	x	n	x	x	n
O=C(Nc1ccc(CN2CCOCC2)cc1)c1cccc(F)c1	n	n	n	18588	n	n
COc1ccc(CNc2nc3nc(C)c(Cl)c(=O)n3[nH]2)cc1	n	n	n	n	n	n
CCOC(=O)CSc1nc(-c2ccccc2)nc2ccc(F)cc12	u	n	n	u	u	n
Cc1ccc2nc(/C(C#N)=C\c3ccc(N4CCOCC4)o3)[nH]c2c1	n	110	n	n	n	n
Cc1ccc(OCC(=O)N/N=C/c2ccncc2)cc1C	n	u	n	n	n	n
CC(=O)OCCNc1cc(N2CCN(C)CC2)c2noc3c2c1C(=O)c1ccccc1-3	n	n	n	n	n	n
Oc1c(/C=N/Nc2cccc3cccnc23)ccc2ccccc12	n	n	n	n	n	n
O=c1c2ccccc2nc(/C=C/c2ccc([N+](=O)[O-])o2)n1-c1ccc(O)cc1	n	n	n	n	n	n

Compound activity (PubChem BioAssay)
